Measurements: PubChem BioAssay
Where “and” joins values, the source holds several entries; their conditions need not be identical. Equal entries are not always repeated. Records with an inconclusive call do not appear. Calls of active or inactive are those of the source.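 The calls were made as follows, unless noted: active = compounds whose cell count with miR-34 switched on is under 0.7 times the count with it off; inactive = the rest.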

Experiments:
[1] = compounds altering circadian rhythm period length – cell-based, LOPAC library, luminescence reporter (AID 2774; call rule not given here;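 also: values are relative to mean of DMSO wells on each plate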); conditions: circadian reporter cells, at 7 µM, actives lie on both sides
[2] = viability loss with induced miR-34 in A549 – imaging, A549 dox-inducible miR-34, nuclei and caspase counts, primary screen (AID 1347080); conditions: A549 miR-34 inducible, Hoechst nuclei count, 48 h
[3] = galactose survival enhancers in mitochondrial complex I cybrids – cell-based, galactose medium, ATP luminescence, primary screen (AID 1645843;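 active = z-score of at least 1.8 in each of two replicates, scored against plate mean and spread of sample wells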;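 also: positive z means more ATP and so rescue of galactose-driven cybrid death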); conditions: complex I mutant cybrid cells, 72 h, stronger effect = higher value
[4] = compounds altering viability of human ES cells (AID 493140; call rule not given here;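 also: cells exposed to compounds for four days before counting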); conditions: human embryonic stem cell survival screen; stronger effect = higher value
[5] = P. berghei load reduction in hepatocytes – cell-based, HepG2, luciferase luminescence, HepG2 viability, primary screen (AID 624349; in the data active = parasite load remaining mostly below about 12%, no sharp cut-off; inactive = mostly above about 10%;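 also: 100% = mean of DMSO negative control wells on the same plate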); conditions: P. berghei liver stage in HepG2, luciferase luminescence, concentration not given here; parasite load remaining: stronger effect = lower value; viability: measured here: HepG2 viability without parasites
[6] = system: Hepatitis C virus NS3 helicase; assay: blockers of NS3h binding to ssDNA – biochemical, fluorescence polarization, LOPAC1280 library, primary screen (AID 687035; in the data active = inhibition above about 37%); conditions: Purified HCV NS3 helicase, Cy5-dT15 ssDNA binding fluorescence polarization; stronger effect = higher value; concentration not given here
[7] = compounds altering Cy5-DNA-NS3h complex signal – biochemical, LOPAC1280, artefact control for HCV NS3 helicase inhibitor project (AID 687037; call rule not given here); conditions: Cy5-DNA-NS3h complex fluorescence interference counterscreen
[8] = biological target: ATP-dependent translocase ABCB1 (Homo sapiens) (UniProt P08183); assay: P-glycoprotein substrate transport blockade – cell-based (AID 377; in the data active = fluorescence slope change above about 50%); conditions: MDR1-expressing cells, fluorescent substrate accumulation slope; stronger effect = higher value; concentration not given here
Chain of ATP-dependent translocase ABCB1 (Homo sapiens) (P08183 whole entry, looked up): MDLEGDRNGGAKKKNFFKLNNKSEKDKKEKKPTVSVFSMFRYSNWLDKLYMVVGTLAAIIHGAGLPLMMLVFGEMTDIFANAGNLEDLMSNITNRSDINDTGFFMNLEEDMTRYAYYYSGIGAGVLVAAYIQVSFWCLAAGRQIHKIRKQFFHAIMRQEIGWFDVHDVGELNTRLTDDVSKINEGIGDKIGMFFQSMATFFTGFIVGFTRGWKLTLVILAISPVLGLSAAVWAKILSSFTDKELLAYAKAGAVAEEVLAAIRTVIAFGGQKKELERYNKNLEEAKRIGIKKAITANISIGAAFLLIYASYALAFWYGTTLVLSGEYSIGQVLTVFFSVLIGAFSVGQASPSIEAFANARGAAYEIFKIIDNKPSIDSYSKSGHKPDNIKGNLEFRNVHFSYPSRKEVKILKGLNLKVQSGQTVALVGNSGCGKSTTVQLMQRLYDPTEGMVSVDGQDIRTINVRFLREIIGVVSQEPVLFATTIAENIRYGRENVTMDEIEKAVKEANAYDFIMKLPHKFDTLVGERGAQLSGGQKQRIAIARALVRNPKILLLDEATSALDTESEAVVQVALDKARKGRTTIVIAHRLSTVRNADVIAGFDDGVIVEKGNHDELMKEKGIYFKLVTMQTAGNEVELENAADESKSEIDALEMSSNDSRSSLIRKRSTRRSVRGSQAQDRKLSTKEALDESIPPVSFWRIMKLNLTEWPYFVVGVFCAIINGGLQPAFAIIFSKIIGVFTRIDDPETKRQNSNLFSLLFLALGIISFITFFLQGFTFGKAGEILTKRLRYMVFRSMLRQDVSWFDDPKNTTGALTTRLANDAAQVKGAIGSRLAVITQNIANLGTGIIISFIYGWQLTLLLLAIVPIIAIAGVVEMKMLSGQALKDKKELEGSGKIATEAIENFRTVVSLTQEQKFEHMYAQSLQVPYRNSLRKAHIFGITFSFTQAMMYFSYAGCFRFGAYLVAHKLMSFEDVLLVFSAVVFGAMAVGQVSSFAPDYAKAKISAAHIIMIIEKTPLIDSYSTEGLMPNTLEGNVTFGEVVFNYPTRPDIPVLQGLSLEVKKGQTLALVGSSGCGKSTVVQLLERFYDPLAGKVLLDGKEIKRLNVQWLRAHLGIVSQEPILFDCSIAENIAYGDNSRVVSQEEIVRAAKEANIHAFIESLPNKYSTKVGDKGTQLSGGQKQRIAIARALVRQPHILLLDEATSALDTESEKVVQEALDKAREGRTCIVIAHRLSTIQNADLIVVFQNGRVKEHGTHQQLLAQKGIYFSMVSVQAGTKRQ

[9] = stronger effect = lower value, cell number ratio, induced over uninduced
[10] = measured here: relative caspase fold change +Dox/-Dox
[11] = measured here: total cells with miR-34 induction, stronger effect = lower value
[12] = measured here: total cells without miR-34 induction

SMILES	period change [1]	fold change [2, 9]	fold change [2, 10]	cell count [2, 11]	cell count [2, 12]	z-score [3]	survival [4]	parasite load remaining [5]	viability [5]	inhibition [6]	fluorescence ratio (interference) [7]	fluorescence slope change [8]
CCOC(=O)C12CC1/C(=N/O)c1ccccc1O2 (centres undefined)	-0.125 h (inactive)	1.06 (inactive)	2.7	9720	9140	0.485 (inactive)	–	–	–	–	–	–
COc1c2c(nc3ccccc13)OC(C(C)(O)CO)C2 (centres undefined)	0.065 h (inactive)	0.919 (inactive)	0.535	8340	9080	–	14.3 (inactive)	78.4% (inactive)	73.1%	–	–	–
CCC[C@@H]1C[C@@H](C(=O)N[C@@H]([C@H]2O[C@H](SC)[C@H](O)[C@@H](O)[C@@H]2O)[C@@H](C)O)N(C)C1	–	0.982 (inactive) and 0.853 (inactive)	0.967 and 1.36	11000 and 8020	11200 and 9400	1.21 (inactive)	–	53.4% (inactive) and 46.6% (inactive)	129% and 47.8%	–	–	–
NC(N)=[N+]1CCc2ccccc2C1	-0.15 h (inactive)	1.01 (inactive)	1.06	8570	8500	-0.075 (inactive)	–	–	–	-1% (inactive)	1.1 (inactive)	–
COc1cc(=O)n(C)c2c(OCC(O)C(C)(C)O)cccc12 (centres undefined)	-0.165 h (inactive)	0.801 (inactive)	1.04	8320	10400	–	2.75 (inactive)	88% (inactive)	97.7%	–	–	-8.1% (inactive)
Nc1nc(SCc2ccc([N+](=O)[O-])cc2)c2ncn([C@@H]3O[C@H](CO)[C@H](O)C3O)c2n1 (some centres undefined)	-0.105 h (inactive)	1.08 (inactive)	0.784	10100	9310	-0.085 (inactive)	–	–	–	-2% (inactive)	0.9 (inactive)	–
COc1c(O[C@@H]2O[C@H](CO)[C@@H](O)[C@H](O)[C@H]2O)cc2c(c1OC)-c1ccc(SC)c(=O)cc1C(NC(C)=O)CC2 (some centres undefined)	–	0.892 (inactive)	1.15	8970	10100	–	8.17 (inactive)	68.6% (inactive) and 75.2% (inactive)	120% and 78%	–	–	56.6% (active)
Cc1n[nH]c(=O)[nH]c1=O	–	0.871 (inactive)	1.41	8710	10000	–	3.58 (inactive)	54.2% (inactive) and 83.7% (inactive)	111% and 75.4%	–	–	50.5% (active)
CCCCCCCCCCCCCCCC(=O)OCC(COP(=O)(O)O)OC(=O)CCCCCCCCCCCCCCC (centres undefined)	–	0.922 (inactive)	1.21	5850	6340	–	95.5 (inactive)	–	–	–	–	–
CCCCCCCCCCCCCCCCOCC(CO)OC (centres undefined)	–	1.02 (inactive)	1.45	5930	5790	–	85.4 (inactive)	–	–	–	–	–
CCCCCCCCCCCCCCCCOCC(COP(=O)([O-])OCC[N+](C)(C)C)OC (centres undefined)	–	0.921 (inactive)	1.04	5520	5990	–	64.4 (inactive)	–	–	–	–	–
CCCCCC(=O)/C=C/[C@@H]1[C@@H](C/C=C\CCCC(=O)O)[C@@H](O)C[C@H]1O	–	1.04 (inactive)	1.11	6170	5940	–	66.1 (inactive)	–	–	–	–	–
CCCCC/C=C\C[C@@H](O)/C=C/C=C/C=C\[C@@H](O)CCCC(=O)O	–	0.993 (inactive)	1.34	6200	6240	–	102 (inactive)	–	–	–	–	–
C[C@H](CCC(=O)NCC(=O)O)[C@H]1CC[C@H]2[C@@H]3[C@H](O)C[C@@H]4C[C@H](O)CC[C@]4(C)[C@H]3C[C@H](O)[C@]12C	–	0.862 (inactive)	1.21	8770	10200	–	14.6 (inactive)	142% (inactive) and 80.1% (inactive)	103% and 76.4%	–	–	91% (active)
CCCCCCCCCCCCCCCCOCC(CO)OC(C)=O (centres undefined)	–	0.942 (inactive)	1.66	5510	5840	–	63.3 (inactive)	–	–	–	–	–
CCCCC[C@H](O)/C=C/[C@@H]1[C@@H](CCCCCCC(=O)O)[C@@H](O)C[C@H]1O	–	0.91 (inactive) and 0.991 (inactive)	1.19 and 1.15	5960 and 6030	6550 and 6090	–	96.8 (inactive)	–	–	–	–	–
COC(=O)C1=CO[C@@H](C)[C@H]2CN3CCc4c([nH]c5ccccc45)[C@@H]3C[C@H]12	–	0.773 (inactive)	1.63	5880	7600	–	10.5 (inactive)	108% (inactive) and 62.6% (inactive)	97.4% and 74.1%	–	–	76.8% (active)
C[N+]1(C)C[C@@H](O)C[C@H]1C(=O)[O-]	–	0.868 (inactive)	1.07	8350	9610	–	7 (inactive)	117% (inactive)	106%	–	–	28.3% (inactive)
CCCCCCCC/C=C\CCCCCCCC(=O)OC[C@@H](O)COP(=O)(O)O	–	0.957 (inactive) and 0.893 (inactive)	1.42 and 0.522	6370 and 5350	6660 and 5990	–	57.2 (inactive)	–	–	–	–	–
COc1ccc2c(OC)c3ccoc3nc2c1OC	–	0.86 (inactive)	1.16	8660	10100	–	3.67 (inactive)	157% (inactive)	95.8%	–	–	16.3% (inactive)
CCCCC[C@H](O)/C=C/[C@@H]1[C@@H](C/C=C\CCCC(=O)O)[C@@H](O)C[C@@H]1O	–	0.891 (inactive) and 0.917 (inactive)	1.22 and 1.29	5840 and 5720	6560 and 6230	–	97.2 (inactive)	–	–	–	–	–
CCCCC[C@H](O)/C=C/[C@@H]1[C@H]2C/C(=C/CCCC(=O)O)C[C@H]2C[C@H]1O	–	0.942 (inactive)	1.29	5920	6280	–	59.9 (inactive)	–	–	–	–	–
CCCCCCCCCCCCC(O)C(=O)O (centres undefined)	–	0.965 (inactive) and 0.989 (inactive)	1.1 and 0.875	6110 and 6000	6330 and 6060	–	71.7 (inactive)	–	–	–	–	–
O=C(O)CCC/C=C\C[C@@H]1[C@@H](/C=C/[C@@H](O)COc2cccc(C(F)(F)F)c2)[C@H](O)C[C@@H]1O	–	0.964 (inactive) and 1.06 (inactive)	2.48 and 1.05	5470 and 6950	5680 and 6530	–	118 (inactive)	–	–	–	–	–
C=C1C(c2ccc(C)cc2)=CCc2cc(C)cc(C)c21	–	0.866 (inactive)	0.886	1920	2210	–	98.5 (inactive)	–	–	–	–	–
CCCCC[C@H](O)/C=C/[C@@H]1[C@@H](C/C=C\CCCC(=O)O)[C@H]2CO[C@@H]1C2	–	0.992 (inactive)	1.22	5990	6040	–	104 (inactive)	–	–	–	–	–
CCCCCC(=O)/C=C/[C@H]1[C@H](O)CC(=O)[C@@H]1C/C=C\CCCC(=O)O	–	0.973 (inactive)	1.18	6130	6300	–	92.3 (inactive)	–	–	–	–	–
C=C1CC[C@H](O)C/C1=C/C=C1\CCC[C@]2(C)[C@@H]([C@H](C)CC[C@@H](O)C(C)(C)O)CC[C@@H]12	–	1.03 (inactive)	1.15	5660	5500	–	80.4 (inactive)	–	–	–	–	–
